± gives the standard deviation.
What follows are sequences tested on MILI (PIWIL2) piRISC loaded with piRNA #1 (26 nt) (assay: pre-steady-state target cleavage rate (min^-1); guide: piRNA #1 5'p-UGAGGUAGUAGGUUGUAUAGUAUCCA; MIWI and MILI are mouse PIWI proteins and EfPiwi is from a freshwater sponge; tags in brackets are library labels; higher = faster piRNA-guided slicing of the target). Conditions: auxiliary factor: 500 nM mouse GTSF1.
Experimental: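 Cleave-'n-Seq: a library of target RNAs (target site embedded in constant flanks, ACAGCATTCCGCGTTAGTGATATCCG... 5' flank; DNA-blocked outside the site) at 0.1 nM was incubated with 1 nM active mouse MILI or MIWI piRISC (synthetic 5'-monophosphorylated piRNA guide) with or without 500 nM mouse GTSF1 at 33 °C for 1 min to 16 h. Uncleaved targets were sequenced and normalised to non-target controls, and the pooled three trials were fitted to a burst-and-steady-state model to give the pre-steady-state cleavage rate (min^-1; k3 is constrained to at most 1e-4). Sequence is the target site only; target names encode pairing extent (gX:gY) and contiguous / 1-mismatch / 2-mismatch / bulge geometry. Fits with R² ≤ 0 are excluded.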

Row | Sequence | pre-steady-state target cleavage rate
1 | GGAGACCUAACUAUACAACCUACUACCUAA | 0.0853 ± 0.015
2 | GGAGACCAUACAUAUACAACCUACUACCUCA | 0.101 ± 0.013
3 | GGAGACGAUACUACACAACCUACUACCUCA | 0.203 ± 0.019
4 | GGAGACGAUACUAUAGAACCUACAACCUCA | 0.0115 ± 0.0039
5 | GGAGACCUAACUAUACAACCUACUACCUUCA | 0.14 ± 0.028
6 | GGAGACCUAACUAUACAACCUACUAGCACA | 0.00779 ± 0.0065
7 | GGAGUGCAUACUAUACAACCUACUACCUGA | 0.09 ± 0.011
8 | GGAGUGCAUACUAUACAACCAACUACCUCA | 0.00672 ± 0.0023
9 | GGAGACCAUACUAUACAACCUACUUACCUCA | 0.175 ± 0.017
10 | GGAGACCAUACUAUACAUCCUACUACCUGA | 0.23 ± 0.034
11 | GGAGACCUAUCUAUUCAACCUACUACGUCA | 0.0451 ± 0.0089
12 | GGAGACCUAUGUAUACAAGCAACUACCUCA | 0.0055 ± 0.0022
13 | GGAGAGGAUACAAUACAACCUACAACCUCA | 0.115 ± 0.015
14 | GGAGACCUAUGAAAACAUCCUACUACCUCA | 0.00361 ± 0.0024
15 | GGAGUGGAUACUAUACAACCUACUACCUGA | 0.0915 ± 0.011
16 | GGAGACCUAUCUAUACAUCCUUCUACCUCA | 0.0137 ± 0.0039
17 | GGAGACCUAUGUAUACAACCUACAACCUGA | 0.0031 ± 0.0024
18 | GGAGACCUAUGAAUACAACCUACUACAUCA | 0.00323 ± 0.0026
19 | GGAGACCAUACUUUACAACCUACAACCUCA | 0.14 ± 0.018
20 | GGAGUGGAUACUAUACAACCUUCUACCACA | 0.00348 ± 0.0024

Row | Sequence | pre-steady-state target cleavage rate
21 | GGAGACCUAUCUAUACAACCAUCUACCUCA | 0.00428 ± 0.0031
22 | GGAGUGGAUACUAUACAACCUAUUACCUCA | 0.158 ± 0.014
23 | GGAGACCUAUCUAUACUACCUACUACCUGA | 0.0569 ± 0.013
24 | GGAGACCUAACUAUACAAGCUACUACCACA | 0.309 ± 0.029
25 | GGAGACCUAUGAAUACAACCUAACUACCUCA | 0.00316 ± 0.0021
26 | GGAGUGGAUACUAUACAAGCUACUACCUGA | 0.0875 ± 0.014
27 | GGAGACCAUACUUUUCAACCUACUACCUCA | 0.153 ± 0.015
28 | GGAGACCAUACUAUACAGCCUACUACCUCA | 0.157 ± 0.02
29 | GGAGAGGAUACUAUACAAGCUACUACCUCA | 0.143 ± 0.014
30 | GGAGACGAUAGCUAUACAACCUACUACCUCA | 0.0779 ± 0.0075
31 | GGAGUGGAUACUAUACAUCCAACUACCUCA | 0.00718 ± 0.0021
32 | GGAGACCUAUGUAUUCUACCUACUACCUCA | 0.0111 ± 0.0026
33 | GGAGACCUAAGCUAUACAACCUACUACCUCA | 0.141 ± 0.028
34 | GGAGACGAUACUUUACAACCUACUACCACA | 0.2 ± 0.025
35 | GGAGACCUAUGUAAACAACCUACUACCACA | 0.00967 ± 0.0036
36 | GGAGUGGAUACUCAUACAACCUACUACCUCA | 0.161 ± 0.012
37 | GGAGACCUAACAAUACAACCUACUACCUGA | 0.0637 ± 0.022
38 | GGAGAGGAUACUAUACAACCUACCACCUCA | 0.129 ± 0.018
39 | GGAGACGAUUCUAUAGAACCUACUACCUCA | 0.172 ± 0.012
40 | GGAGACCUUACUAUACAACCAACUACGUCA | 0.00333 ± 0.0023
